Screening data deposited in PubChem BioAssay by National Center for Advancing Translational Sciences (NCATS).
NS1 inh: qHTS Assay for Inhibitors of Influenza NS1 Protein Function; actives 0.4% (n = 270,000); Potency, µM (doses to about 46.1 µM); AID 2326, 2010; calls by dose curve; further: actives are rising curves; nearly all actives have a fitted effect of over 50% in size
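A cell-based growth assay was used: compounds that relieve NS1-induced slow growth of budding yeast raise OD600. Assay medium was yeast nitrogen base with ammonium sulphate and -URA supplement, pH 6.0, with 2% galactose.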
CHX counter: Cycloheximide Counterscreen for Small Molecule Inhibitors of Shiga Toxin | actives 12% (n = 300,000) | cell reporter, cycloheximide protein synthesis inhibition counterscreen | max response, % | AID 2314, 2010; in the data active means max response mostly above about 13%, no sharp cut-off; inactive means mostly below about 14%; further: read at 38.3 µM for the half of the compounds with a filed dose
AmpC inh detg: qHTS Inhibitors of AmpC Beta-Lactamase (assay with detergent); P00811; AmpC hydrolysis of nitrocefin, absorbance 480 nm, 0.01% Triton; Potency, µM (top dose mostly 114 µM), hits mostly inhibitors; actives 0.041% (n = 370,000); AID 485294, 2010; further: nearly all actives have a fitted effect of over 25% in size
Target sequence (P00811 whole entry, looked up): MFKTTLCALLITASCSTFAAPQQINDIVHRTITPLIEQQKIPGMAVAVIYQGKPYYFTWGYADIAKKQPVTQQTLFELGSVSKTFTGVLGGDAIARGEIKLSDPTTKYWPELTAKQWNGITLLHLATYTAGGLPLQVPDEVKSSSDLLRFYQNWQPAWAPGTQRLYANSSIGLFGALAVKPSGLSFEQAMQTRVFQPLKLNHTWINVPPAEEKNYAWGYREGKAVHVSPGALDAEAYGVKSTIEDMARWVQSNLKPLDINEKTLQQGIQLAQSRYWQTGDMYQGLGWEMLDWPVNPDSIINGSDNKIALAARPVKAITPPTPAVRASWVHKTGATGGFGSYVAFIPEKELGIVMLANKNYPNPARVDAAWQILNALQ
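20 mM phosphate pH 7.0 + 0.01% (detergent screen) or 0.0001% Triton X-100; 5.3 nM AmpC reagent; cpd preinc 15 min RT; nitrocefin (800 uM stock) to start; A480 q20 s × 4 min; Activity was normalised to no-enzyme and no-compound control wells.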
AmpC inh no detg: qHTS Inhibitors of AmpC Beta-Lactamase (assay without detergent). AmpC nitrocefin hydrolysis, absorbance 480 nm, 0.0001% Triton. AID 485341, 2010. actives 0.52% (n = 330,000). P00811. Potency, µM (titrated, usually from 57.1 µM), actives largely listed as inhibitors; further: nearly all actives have a fitted effect of over 20% in size
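AmpC (5.3 nM in the dispensed reagent) in 20 mM phosphate pH 7.0 with 0.01% (detergent screen) or 0.0001% Triton X-100 was preincubated with compounds for 15 min at room temperature. Nitrocefin was then added from an 800 uM solution, and hydrolysis was followed at 480 nm.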
Shiga inhibitor: A qHTS for Small Molecule Inhibitors of Shiga Toxin | Vero cells, Shiga toxin protein synthesis inhibition reporter | AID 2315, 2010 | inhibition, % at 38.7 µM | actives 9.2% (n = 290,000); in the data active means inhibition mostly above about 28%, no sharp cut-off; inactive means mostly below about 43%
Numbers stand for hits; . = inactive; ? = inconclusive; / = no result shown; [ ] = another dose, or the depositor's remark. The sample as a whole holds a higher share of hits than the screen did. Unless noted, the call rests on the fitted dose curve; in most records, active means well fitted curve in the direction sought with a large enough effect; inconclusive means small, poorly fitted or top-dose-only effect, or another doubt; inactive means no such curve, though single readings can be large; an effect the other way counts as inactive or inconclusive.

SMILES | NS1 inh | CHX counter | AmpC inh detg | AmpC inh no detg | Shiga inhibitor
O=C(CSCc1c(Cl)cccc1Cl)Nc1ccc2c(c1)OCO2 | . | . | . | . | .
Cc1cccc(NC(=O)N2CCCC(CNC(=O)c3ccccc3Cl)C2)c1C (stereo not drawn) | . | . | . | . | .
CCOC(=O)c1[nH]c(C)c(CC(C)C)c1C | / | 20 | . | . | .
CSc1cccc(NC(=O)Cn2cccc2)c1 | . | . | . | . | .
Cc1sc(NC(=O)C2CCCO2)c(C#N)c1C (stereo not drawn) | . | 15 | . | . | .
O=C(CCS(=O)(=O)c1ccccc1)Nc1ccc(Cl)cn1 | . | 24.1 | . | . | 61.0
Cc1cccc(C)c1-n1c(C)cc(/C=N/NC(=O)c2ccncc2)c1C | . | . | . | . | .
Cc1ccc(S(=O)(=O)Nc2nnc(C3CCCCC3)s2)cc1 | . | . | . | . | .
COc1ccc(-c2oc3ncn4nc(-c5ccccc5Cl)nc4c3c2-c2ccc(OC)cc2)cc1 | / | / | . | / | /
COc1ccc(C(=O)Nc2nnc(SCC(=O)Nc3ccc(NC(C)=O)cc3)s2)c(OC)c1 | . | 48 | . | . | 119
Cc1ccc2oc(/N=C(\N)NC(=O)C3CC3)nc2c1 | . | 55 | . | . | 65
Cc1cc(N2CCOCC2)ccc1/C=C1/SC(=O)NC1=O | / | 31 | . | . | .
CCS(=O)(=O)Nc1cc(-c2nc3cccnc3s2)ccc1C | . | 65.9 | . | . | 87.2
CCc1ccc(C(=O)Nc2nnn(CC)n2)cc1 | . | 11 | . | . | .
CCCS(=O)(=O)N1CCCC(C(=O)Nc2ccc3c(c2)CCC3)C1 (stereo not drawn) | . | . | . | . | .
COc1ccc(-c2cc(=O)oc3cc(OCC(=O)N(C)C)ccc23)cc1 | . | . | . | . | .
COc1ccc(-c2cc(-c3ccc(OC)cc3)[nH]n2)cc1 | . | 35 | . | . | .
Cc1cc(C(=O)CSc2cccc[n+]2[O-])c(C)n1-c1ccc(Br)cc1 | / | 34.5 | . | . | 90.9
C=CCN1CCN(C(=O)c2oc3ccccc3c2C)CC1 | . | 20 | . | . | .
CCC(NC(=O)CCCc1ccccc1)c1ccccc1 (stereo not drawn) | . | . | . | . | .
COc1ccc(-c2cc(-c3cc(C)ccc3O)[nH]n2)cc1 | . | 49 | . | . | 80
Cc1nn(-c2ccccc2)c(C)c1C(=O)OCC(=O)Nc1ccc2c(c1)OCO2 | . | . | . | . | .
CCOC(=O)c1csc(NC(=O)c2ccc(S(=O)(=O)N(C)C)cc2)n1 | . | . | . | . | .
Cc1ccc(NC(=O)CSc2nc3ccccc3c(=O)n2CCCN2CCCCC2)cc1C | . | . | . | . | .
COC(=O)c1cc(-c2ccccc2)sc1N | . | 26 | ? | . | 58
SMILES | NS1 inh | CHX counter | AmpC inh detg | AmpC inh no detg | Shiga inhibitor
COc1ccc(-c2cc3nc(C)n(N)c(=O)c3s2)cc1 | . | . | . | . | .
COc1ccc(NC(=O)c2ccco2)cc1NC(=O)c1ccco1 | . | . | ? | . | .
Cc1cc(C(=O)Nc2nc3c(C)cccc3s2)c(C)o1 | . | 19 | . | . | .
CN1CCN(c2ncc3c(n2)CCN(Cc2cc(Br)cs2)C3)CC1 | / | / | . | / | /
COc1cccc(C2=NOC(C(=O)NC(C)C)C2)c1 (stereo not drawn) | . | . | . | . | .
O=C(N/N=C/c1ccc(Cl)cc1)c1sccc1OCc1ccc(F)cc1 | . | 27 | . | . | .
C/C(CC(=O)Nc1cccc(Br)c1)=N\NC(=O)c1ccc(O)cc1O | . | 31 | . | . | 65
CC1Cc2ccccc2N1C(=O)c1ccc2snnc2c1 (stereo not drawn) | . | . | . | . | .
Cc1ccc(C(=O)NCc2ccco2)cc1[N+](=O)[O-] | . | . | . | . | .
Cc1ccc(Cn2ccc(NC(=O)c3cc(C)on3)n2)cc1 | . | 29 | . | . | .
CN(Cc1cnn(Cc2ccccc2)c1)C(=O)CN=C1NS(=O)(=O)c2ccccc21 | / | / | . | . | /
C=CCN(C(C(=O)OC)C(C)C)S(=O)(=O)CCl (stereo not drawn) | / | . | / | / | .
CC(=O)N1CCc2c(sc3c2c(=O)n(-c2cc(Cl)ccc2C)c(=O)n3Cc2ccccc2F)C1 | / | / | . | / | /
CCc1ccc2oc(C(=O)Nc3nonc3CC)c(C)c2c1 | . | 58.9 | . | . | 52.6
c1csc(-c2cc(N3CCCCC3)c3ccccc3n2)c1 | . | . | . | . | .
CCN(c1ccc(NC(=O)c2ccc(Cl)nc2)cc1)C(C)C | / | 24 | . | . | 38
O=C(NNS(=O)(=O)c1ccccc1)c1cc2cc3ccccc3nc2s1 | . | . | . | . | 53.6
CC(=O)Nc1ccc(OS(=O)(=O)c2ccccc2C)cc1 | . | . | . | . | .
Cc1cc(C)cc(OCC(=O)O/N=C(\N)c2cccnc2)c1 | . | 16.1 | . | . | .
C/C(=N\N=c1/sc2ccccc2n1C)c1ccc(N2CCOCC2)cc1 | . | 22 | ? | . | .
CCOc1ccccc1N1CCN(C(=O)NCc2ccc(C)cc2)CC1 | . | . | . | . | .
Cc1cccc(C)c1NC(=O)c1cc2c(=O)c3ccccc3oc2nc1C(F)(F)F | . | . | ? | . | .
Cc1ccc2cc(NC(=O)c3ccccc3)ccc2n1 | . | 46.9 | . | . | 67.0
Cc1cc2nc(-c3cccnc3SCC(=O)NC3CC3)[nH]c2cc1C | / | 23 | ? | .[11.4 µM] | 52
